Test [1] concerns the target Lysosomal acid glucosylceramidase (Homo sapiens) (UniProt P04062). The test is described as follows: Glucocerebrosidase-p2 (AID 348; in the data active = potency below about 10 µM; also: potency is read from the fitted curve at half-maximal effect). Particulars: purified GBA, blue fluorogenic substrate, 40 min. In short, it runs like this: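 Compounds titrated from 0.6 nM upwards against 0.2 nM enzyme in pH 5.9 citric acid/KH2PO4, taurocholate, tween-20; blue fluorogenic substrate 80 uM, 40 min room temperature, stopped and read Ex 365/Em 440 for AC50.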

Test [2] is described as follows: AP1 Signaling Pathway (AID 357; active = well fitted curve in either direction with a large enough effect, not every such curve was filed as active;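 also: ME-180 reporter cells stimulated with EGF at its EC50 level; % is scaled to controls: 0 for no effect and ±100 for the full control effect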). Particulars: ME-180 AP-1-bla reporter, EGF-induced, beta-lactamase ratio, 5 h; at 7.69 µM (top of the series) unless noted. The gist of the method:
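Modulation of EGF-driven AP-1 transcription was assessed with a beta-lactamase reporter in ME-180 cells. Compound and EC50 EGF were co-incubated 5 hours at 37 °C before 2.5-hour CCF4 loading at room temperature and dual-emission reading.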

Test [3] has as its target Cytochrome P450 1A2 (Homo sapiens) (UniProt P05177). Description: p450-cyp1a2 (AID 410; calls by dose curve; also: potency is read from the fitted curve at half-maximal effect). Particulars: recombinant CYP1A2, luciferin-ME demethylation, luminescence; series mostly up to 57 µM. In short, it runs like this:
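Luminescent readout of luciferin formed from Luciferin-ME by human CYP1A2; data normalized against complete inhibition by 57 uM furafylline. Enzyme 20nM, substrate 100uM at Km, 100mM KPO4 buffer, 60 min reaction at room temperature.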

A short description of test [4]: Stat Signaling Pathway (AID 446; active = well fitted curve in either direction with a large enough effect, not every such curve was filed as active;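 also: ME-180 cervical cancer cells given 40 pM IL-6 alongside compound; SIE-controlled beta-lactamase reporter measured as 460/530 nm FRET emission ratio; % is scaled to controls: 0 for no effect and ±100 for the full control effect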). Particulars: ME-180 SIE beta-lactamase reporter, IL-6 stimulated, 5 h; at 7.69 µM (top of the series) unless noted. The gist of the method:
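ME-180 cells carrying a SIE-driven beta-lactamase reporter are stimulated with 40 pM IL-6 for 5 h at 37C in the presence of compound. The 460/530 nm FRET substrate ratio is read after 2.5 h at RT. Data are normalised to 300 pM IL-6 and to 125 nM JAK inhibitor controls.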

The target of test [5] is Glucocorticoid receptor (Homo sapiens) (UniProt P04150). Description: GR-GFP Redistribution (AID 450;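 active = compounds whose dose series gives a full or clear partial fitted curve of increased nuclear translocation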; also: potency is read from the fitted curve at half-maximal effect). Particulars: U2OS GR-GFP nuclear translocation, laser cytometry, 2 h.
For test [6] the target is unchanged. Description: GR-EFC Redistribution (AID 451; calls by dose curve; also: potency is read from the fitted curve at half-maximal effect). Particulars: CHO-K1 GR-EFC translocation, beta-gal luminescence, 2 h. The gist of the method: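 CHO-K1 cells stably expressing nuclear-localized β-gal enzyme acceptor and GR fused C-terminally to the enzyme donor fragment; ligand-driven nuclear translocation restores β-gal by complementation. Compounds titrated up to 46 uM final, 2 h at 37 °C; luminescence read.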

Test [7] concerns the target Mitogen-activated protein kinase 10 (Mus musculus) (UniProt Q61831). The test is described as follows: JNK3 AlphaScreen Assay (AID 530; active = well fitted curve in either direction with a large enough effect, not every such curve was filed as active;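 also: kinase came from lysate of stimulated human HepG2 cells; signal reports phosphorylation of biotinylated GST-cJun 1-79 at Ser73 with 10 µM ATP; % is scaled to controls: 0 for no effect and ±100 for the full control effect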). As to conditions: JNK3 lysate, c-Jun phosphorylation; series mostly up to 57.1 µM. The gist of the method: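 Inhibitors reduce antibody binding to phosphorylated biotin-cJun, lowering AlphaScreen luminescence. Lysates from HepG2 cells pre-activated by IL-1beta plus TNF-alpha supplied JNK3; compounds were titrated.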

Test [8] concerns the target 3',5'-cyclic-AMP phosphodiesterase 4B (Homo sapiens) (UniProt Q07343). The test is described as follows: qHTS Assay for Inhibitors of PDE-IV (AID 607; active = well fitted activation curve with a large enough effect in the main read-out, with a control signal flat, not every such curve was filed as active; also: % of control where 0% means no effect). As to conditions: HEK293 ACTOne CNG channel cells, membrane potential fluorescence; series mostly up to 22.9 µM. In short, it runs like this: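 HEK293 ACTOne cells with CNG channel (1000/well), endogenous PDE4; membrane potential dye, compounds up to 22.9 uM final. Fluorescence Ex 535/Em 590; RO 20-1724 (100 uM final) as reference.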
A general note: Quantitative high-throughput screening tests each substance at several concentrations.

For test [9], the target named is Cytochrome P450 3A4 (Homo sapiens) (UniProt P08684). The test is described as follows: qHTS Assay for Activators of Cytochrome P450 3A4 (AID 885). Also: nearly all actives have a fitted effect of over 65% in size. As to conditions: recombinant CYP3A4, Luciferin-PPXE luminescence, 60 min; series mostly up to 57.1 µM. In short, it runs like this: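 Human CYP3A4 (20 nM) with Luciferin-PPXE at 25 uM (its KM) in 200 mM KPO4; 10 min compound preincubation, then NADPH regeneration and 60 min reaction at RT. Luciferin read by luminescence; normalized to 57 uM ketoconazole full inhibition.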

Test [10] has as its target Cytochrome P450 2D6 (Homo sapiens) (UniProt P10635). The test is described as follows: qHTS Assay for Inhibitors and Substrates of Cytochrome P450 2D6 (AID 891). Also: potency is read from the fitted curve at half-maximal effect; nearly all actives have a fitted effect of over 60% in size. Particulars: recombinant CYP2D6, luciferin-ME EGE luminescence; series mostly up to 57.1 µM. The gist of the method:
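Human CYP2D6 (5 nM) with 30 uM Luciferin-ME EGE (at Km) in 100 mM KPO4, compound preincubated 10 min, then NADPH regeneration system for 60 min at room temperature. Luciferin read by luminescence; normalized to 1.43 uM quinidine.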

A short description of test [11]: Confirmation and Secondary Assay for Modulators of Hemoglobin Beta Chain Splicing at IVS2 654 locus (AID 910).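 Also: per-well total GFP intensity by laser scanning cytometry after 2-day treatment; % of control where 0% means no effect.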 Particulars: HeLa EGFP-654 splicing reporter, GFP fluorescence, 48 h; series mostly up to 38.3 µM. The gist of the method:
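HeLa cells stably carrying EGFP interrupted by mutant beta-globin IVS2-654 intron (CMV-driven) were treated with compound for 2 days at 37C; corrected splicing was scored as total peak GFP intensity per well (488 nm excitation, 500-520 nm emission).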

Test [12] can be described thus: Confirmation and Secondary Assay for Modulators of Hemoglobin Beta Chain Splicing at IVS2 705 locus (AID 930).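 Also: HeLa cells stably expressing the EGFP-705 splicing reporter; % of control where 0% means no effect.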 As to conditions: HeLa EGFP-705 splicing reporter, GFP fluorescence, 48 h; series mostly up to 38.3 µM. In short, it runs like this:
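Restored EGFP fluorescence after 2-day compound exposure reports splicing correction in IVS2-705 EGFP reporter HeLa cells; positive control was 500 nM splice-blocking PNA oligo. Signal measured as well total peak GFP intensity (488 nm excitation).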

Test [13] is described as follows: qHTS Assay for Lipid Storage Modulators (AID 1519; calls by dose curve). Particulars: Drosophila S3 cells, BODIPY lipid droplet/cell ratio, laser cytometry, cells loaded with oleic acid; for activity change, negative = inhibition: at 57.5 µM (top of the series). The gist of the method:
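Cells seeded at 5,000 per well were treated with compounds over a concentration series and loaded with oleic acid (400 uM, as added). Lipid droplet fluorescence (488 nm excitation, 500-530 nm channel) was read by laser-scanning cytometry and normalized to 20 uM Triacsin C.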

Test [14] deals with Ubiquitin carboxyl-terminal hydrolase 1 (Homo sapiens) (UniProt O94782). Description: Inhibitors of USP1/UAF1: Pilot qHTS (AID 504865).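 Also: rhodamine fluorescence freed from ubiquitin-rhodamine substrate followed over time; top concentration of the series differs between compounds; % is scaled to controls: 0 for no effect and ±100 for the full control effect; nearly all actives have a fitted effect of over 35% in size.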 Particulars: purified USP1/UAF1, Ub-rhodamine cleavage fluorescence; series mostly up to 54.9 µM. In short, it runs like this: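 USP1/UAF1 complex (1nM) preincubated with compound 15 min at room temperature, then Ub-Rho substrate (150nM final) added. Fluorescence read kinetically at 480/540 nm, 6 reads every 60 seconds. Buffer: 50mM HEPES pH 7.8, 0.5mM EDTA, 0.1 mg/ml BSA, 1mM TCEP, 0.01% Tween-20.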

A short description of test [15]: Primary qHTS for small molecule stabilizers of the endoplasmic reticulum resident proteome: Secreted ER Calcium Modulated Protein (SERCaMP) assay (AID 1508630). Also: % is scaled to controls: 0 for no effect and ±100 for the full control effect. As to conditions: SH-SY5Y GLuc-SERCaMP (Gaussia luciferase released on ER calcium loss) secretion, thapsigargin, luminescence; series mostly up to 38.4 µM. In short, it runs like this: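 GLuc-SERCaMP-expressing SH-SY5Y cells, pretreated 16 h with compound, are challenged with thapsigargin to empty ER calcium stores; after 4 h, coelenterazine is added directly to the medium and luminescence is imaged.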

The target in test [16] is Cytochrome P450 2C9 (Homo sapiens) (UniProt P11712). The test is described as follows: qHTS Assay for Inhibitors and Substrates of Cytochrome P450 2C9 (AID 883). Also: potency is read from the fitted curve at half-maximal effect; nearly all actives have a fitted effect of over 60% in size. Particulars: recombinant CYP2C9, luciferin-H luminescence, 60 min; series mostly up to 57.1 µM. The gist of the method:
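Human CYP2C9 (10nM) hydroxylated Luciferin-H (100uM, at its KM) to luciferin in 25mM KPO4. Compound was preincubated 10 min at 37C, then NADPH regeneration started a 60 min reaction at 37C. Luminescence was read after detection reagent, normalized to 57uM sulphaphenazole.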

Test [17] is described as follows: qHTS Assay for Identification of Small Molecule Agonists for Hypoxia Response Element Signaling Pathway (AID 914; active = well fitted activation curve with a large enough effect in the signal ratio, with a control signal flat, not every such curve was filed as active; the % refers to the signal ratio; also: % of control where 0% means no effect). As to conditions: ME-180 (cervical carcinoma) HRE-bla reporter, beta-lactamase ratio, CoCl2, 17 h; activation: stronger effect = higher value. The gist of the method:
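AC50 values come from titration-series %Activity, taken as the 460/530nm ratio of CCF4 fluorescence (excitation 405nm). CellSensor HRE-bla ME-180 cells were treated 17 hours at 37 C with compound plus an EC50 level of CoCl2.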

Where [18] appears, read: measured here: cell count channel max response.
[19] abbreviates: measured here: lipid channel max response.

The values below come from PubChem BioAssay (NCATS).

Records with an inconclusive call do not appear. The source made the active and inactive calls. Unless noted, calls follow the shape of the dose curve; as a rule, active = well fitted curve in the direction sought with a large enough effect; inconclusive = small, poorly fitted or top-dose-only effect, or another doubt; inactive = no such curve, though single readings can be large; an effect the other way counts as inactive or inconclusive.

Sequence of Glucocorticoid receptor (Homo sapiens) (P04150 whole entry, looked up, the tested form may be a part): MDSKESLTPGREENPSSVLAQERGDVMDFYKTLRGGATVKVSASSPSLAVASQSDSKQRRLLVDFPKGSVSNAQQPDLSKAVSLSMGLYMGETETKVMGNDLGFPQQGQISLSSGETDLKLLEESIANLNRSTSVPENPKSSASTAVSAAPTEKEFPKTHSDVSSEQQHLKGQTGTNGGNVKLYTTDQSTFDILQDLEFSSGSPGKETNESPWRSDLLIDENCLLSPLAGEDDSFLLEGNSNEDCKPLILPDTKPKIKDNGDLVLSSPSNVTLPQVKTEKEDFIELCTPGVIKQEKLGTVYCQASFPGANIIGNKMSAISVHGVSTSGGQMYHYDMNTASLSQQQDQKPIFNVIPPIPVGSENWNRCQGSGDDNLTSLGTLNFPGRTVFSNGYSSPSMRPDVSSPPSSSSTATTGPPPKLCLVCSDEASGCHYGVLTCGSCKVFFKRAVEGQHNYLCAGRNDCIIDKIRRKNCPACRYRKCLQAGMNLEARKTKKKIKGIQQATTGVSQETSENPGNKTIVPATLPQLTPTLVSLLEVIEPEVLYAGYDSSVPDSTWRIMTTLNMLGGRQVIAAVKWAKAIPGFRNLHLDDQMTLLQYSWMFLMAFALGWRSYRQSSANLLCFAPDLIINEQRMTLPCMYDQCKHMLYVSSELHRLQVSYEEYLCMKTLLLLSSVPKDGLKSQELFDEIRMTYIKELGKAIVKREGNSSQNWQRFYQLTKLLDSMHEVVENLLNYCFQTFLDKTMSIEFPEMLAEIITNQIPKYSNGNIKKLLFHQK
Sequence of Cytochrome P450 1A2 (Homo sapiens) (P05177 whole entry, looked up): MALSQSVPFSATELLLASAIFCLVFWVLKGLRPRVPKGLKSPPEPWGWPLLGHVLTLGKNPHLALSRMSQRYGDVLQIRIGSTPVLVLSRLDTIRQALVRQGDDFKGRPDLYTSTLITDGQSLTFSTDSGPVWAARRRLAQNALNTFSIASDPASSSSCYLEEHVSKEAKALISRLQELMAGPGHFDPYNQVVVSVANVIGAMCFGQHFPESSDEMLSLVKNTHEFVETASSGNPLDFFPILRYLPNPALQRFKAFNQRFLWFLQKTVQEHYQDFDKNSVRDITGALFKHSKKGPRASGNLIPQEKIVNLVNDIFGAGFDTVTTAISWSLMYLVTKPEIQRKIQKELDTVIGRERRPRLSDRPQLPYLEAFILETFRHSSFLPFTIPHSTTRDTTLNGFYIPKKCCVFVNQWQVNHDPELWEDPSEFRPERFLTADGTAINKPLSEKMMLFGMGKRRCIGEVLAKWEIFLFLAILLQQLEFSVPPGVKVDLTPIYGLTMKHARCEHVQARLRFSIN
Sequence of Lysosomal acid glucosylceramidase (Homo sapiens) (P04062 whole entry, looked up): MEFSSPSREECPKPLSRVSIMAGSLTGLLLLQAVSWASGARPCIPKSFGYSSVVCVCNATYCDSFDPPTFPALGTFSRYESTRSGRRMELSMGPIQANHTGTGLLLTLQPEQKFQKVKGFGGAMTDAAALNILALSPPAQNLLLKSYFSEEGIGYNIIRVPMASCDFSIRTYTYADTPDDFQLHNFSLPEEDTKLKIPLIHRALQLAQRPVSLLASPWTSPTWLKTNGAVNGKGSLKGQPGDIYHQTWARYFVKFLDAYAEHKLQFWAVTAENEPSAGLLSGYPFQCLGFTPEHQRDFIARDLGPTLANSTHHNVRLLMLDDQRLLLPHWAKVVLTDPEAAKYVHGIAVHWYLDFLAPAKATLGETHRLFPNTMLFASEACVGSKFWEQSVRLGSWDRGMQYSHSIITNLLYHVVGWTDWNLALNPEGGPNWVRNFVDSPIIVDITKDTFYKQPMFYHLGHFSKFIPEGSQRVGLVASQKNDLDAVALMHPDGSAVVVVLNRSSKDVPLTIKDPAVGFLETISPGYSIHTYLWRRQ
Sequence of 3',5'-cyclic-AMP phosphodiesterase 4B (Homo sapiens) (Q07343 whole entry, looked up): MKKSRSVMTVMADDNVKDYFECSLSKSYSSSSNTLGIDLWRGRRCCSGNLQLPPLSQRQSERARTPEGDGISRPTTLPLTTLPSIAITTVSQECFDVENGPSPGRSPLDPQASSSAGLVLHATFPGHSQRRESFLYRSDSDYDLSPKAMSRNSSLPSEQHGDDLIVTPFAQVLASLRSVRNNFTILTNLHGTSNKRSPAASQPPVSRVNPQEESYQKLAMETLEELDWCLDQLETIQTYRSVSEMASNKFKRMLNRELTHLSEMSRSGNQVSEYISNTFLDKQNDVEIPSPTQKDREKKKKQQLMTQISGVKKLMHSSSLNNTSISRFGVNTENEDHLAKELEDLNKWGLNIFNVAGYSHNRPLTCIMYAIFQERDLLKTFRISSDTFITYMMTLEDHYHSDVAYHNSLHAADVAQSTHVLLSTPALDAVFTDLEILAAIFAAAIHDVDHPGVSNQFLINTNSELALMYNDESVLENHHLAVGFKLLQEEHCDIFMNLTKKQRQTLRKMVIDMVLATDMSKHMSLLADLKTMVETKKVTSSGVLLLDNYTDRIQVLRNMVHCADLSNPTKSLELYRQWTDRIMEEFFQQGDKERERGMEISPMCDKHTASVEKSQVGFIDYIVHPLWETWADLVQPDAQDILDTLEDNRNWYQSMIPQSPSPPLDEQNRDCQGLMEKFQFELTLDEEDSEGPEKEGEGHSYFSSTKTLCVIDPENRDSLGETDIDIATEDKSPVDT
Sequence of Cytochrome P450 3A4 (Homo sapiens) (P08684 whole entry, looked up): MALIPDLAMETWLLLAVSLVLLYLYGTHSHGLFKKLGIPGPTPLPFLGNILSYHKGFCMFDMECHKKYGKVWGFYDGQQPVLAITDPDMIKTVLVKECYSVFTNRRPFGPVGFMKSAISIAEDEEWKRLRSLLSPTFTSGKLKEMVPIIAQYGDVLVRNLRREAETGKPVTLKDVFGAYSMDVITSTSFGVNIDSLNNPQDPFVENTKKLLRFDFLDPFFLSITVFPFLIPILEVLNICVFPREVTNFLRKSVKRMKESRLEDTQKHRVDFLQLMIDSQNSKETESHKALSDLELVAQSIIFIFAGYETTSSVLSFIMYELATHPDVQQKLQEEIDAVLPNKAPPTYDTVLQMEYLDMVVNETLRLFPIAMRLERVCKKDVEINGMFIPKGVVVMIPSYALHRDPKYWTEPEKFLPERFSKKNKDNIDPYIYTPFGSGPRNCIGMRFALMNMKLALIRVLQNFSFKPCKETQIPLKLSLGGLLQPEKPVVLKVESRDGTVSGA
Sequence of Ubiquitin carboxyl-terminal hydrolase 1 (Homo sapiens) (O94782 whole entry, looked up): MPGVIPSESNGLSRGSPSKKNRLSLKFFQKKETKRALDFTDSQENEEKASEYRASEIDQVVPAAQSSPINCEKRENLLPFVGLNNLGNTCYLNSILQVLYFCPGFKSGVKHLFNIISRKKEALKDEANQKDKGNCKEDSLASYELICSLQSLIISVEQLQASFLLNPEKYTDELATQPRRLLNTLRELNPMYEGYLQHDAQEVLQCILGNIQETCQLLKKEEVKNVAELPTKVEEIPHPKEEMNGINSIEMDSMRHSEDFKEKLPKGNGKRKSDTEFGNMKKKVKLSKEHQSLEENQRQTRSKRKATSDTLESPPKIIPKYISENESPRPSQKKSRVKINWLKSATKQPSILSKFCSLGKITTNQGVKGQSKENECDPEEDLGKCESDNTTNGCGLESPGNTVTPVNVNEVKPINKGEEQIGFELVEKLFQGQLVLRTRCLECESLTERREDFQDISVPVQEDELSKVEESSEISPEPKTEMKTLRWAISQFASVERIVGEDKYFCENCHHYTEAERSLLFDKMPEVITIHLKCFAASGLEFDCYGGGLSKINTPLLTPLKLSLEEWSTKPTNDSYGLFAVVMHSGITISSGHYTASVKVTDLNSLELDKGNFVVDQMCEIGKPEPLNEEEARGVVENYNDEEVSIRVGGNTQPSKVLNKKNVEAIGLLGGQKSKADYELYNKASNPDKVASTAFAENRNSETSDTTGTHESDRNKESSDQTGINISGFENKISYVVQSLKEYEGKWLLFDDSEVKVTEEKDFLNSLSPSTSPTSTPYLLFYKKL
Sequence of Cytochrome P450 2D6 (Homo sapiens) (P10635 whole entry, looked up): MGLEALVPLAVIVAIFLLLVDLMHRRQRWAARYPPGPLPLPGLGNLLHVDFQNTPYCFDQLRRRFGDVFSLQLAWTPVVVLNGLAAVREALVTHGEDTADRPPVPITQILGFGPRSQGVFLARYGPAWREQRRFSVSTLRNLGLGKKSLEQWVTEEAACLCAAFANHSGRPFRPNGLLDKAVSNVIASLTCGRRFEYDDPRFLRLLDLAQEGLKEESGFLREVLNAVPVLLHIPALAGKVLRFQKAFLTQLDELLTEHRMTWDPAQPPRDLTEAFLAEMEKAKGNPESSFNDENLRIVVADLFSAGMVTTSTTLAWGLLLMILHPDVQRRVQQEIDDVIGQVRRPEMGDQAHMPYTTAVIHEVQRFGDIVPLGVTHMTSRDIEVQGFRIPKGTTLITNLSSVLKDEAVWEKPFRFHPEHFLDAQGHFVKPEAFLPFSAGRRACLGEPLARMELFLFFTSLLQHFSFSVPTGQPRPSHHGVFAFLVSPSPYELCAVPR
Sequence of Cytochrome P450 2C9 (Homo sapiens) (P11712 whole entry, looked up): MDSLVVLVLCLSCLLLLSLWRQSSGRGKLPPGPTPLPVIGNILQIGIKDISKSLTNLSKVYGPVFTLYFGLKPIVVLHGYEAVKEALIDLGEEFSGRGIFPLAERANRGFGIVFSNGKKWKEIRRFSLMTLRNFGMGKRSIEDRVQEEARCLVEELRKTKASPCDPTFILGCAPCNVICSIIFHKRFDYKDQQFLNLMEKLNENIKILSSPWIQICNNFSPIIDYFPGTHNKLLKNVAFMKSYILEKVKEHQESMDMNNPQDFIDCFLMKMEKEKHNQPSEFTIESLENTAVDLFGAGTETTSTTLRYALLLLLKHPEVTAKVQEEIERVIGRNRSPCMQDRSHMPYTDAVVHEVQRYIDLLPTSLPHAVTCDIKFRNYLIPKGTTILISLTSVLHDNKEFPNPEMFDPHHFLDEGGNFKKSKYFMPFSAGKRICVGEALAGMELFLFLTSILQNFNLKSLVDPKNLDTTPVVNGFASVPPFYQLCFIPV

As for `CN(C)Cc1ccccc1-c1cc(-n2ccnc2)ncn1`, the Potency was > 11.4 µM (inactive) in [1]; 5.01 µM (active) in [3]; > 46 µM (inactive) in test [5]; > 46 µM (inactive) in [6]; 2.51 µM (active) in [10]. In addition, the figures for the activity change, negative = inhibition in test [2] and in test [13] were -2.52% (inactive) and 11.3% (inactive), respectively. For the same compound, the activity, negative = inhibition in [4] is 1.39% (inactive). Moreover, the Potency entry in test [7], in test [8], in test [9], in [11] and in test [14] was “inactive” throughout. The compound was called inactive in test [12] and in test [15]. Further, the results for the max response in test [13] (setting [18]) and in test [13] (setting [19]) were 4.13% and 14.2%, respectively.
As for `O=C(c1cccc(F)c1)N1CCC2(CCN(Cc3ccncc3)CC2)CC1`, the Potency is > 11.4 µM (inactive) in test [1], 12.6 µM (active) in [3], > 46 µM (inactive) in test [6] and 2.51 µM (active) in test [16]. The figures for the activity change, negative = inhibition in [2] and in test [13] were -25.9% (inactive) and 2.27% (inactive), respectively. For the same compound, the activity, negative = inhibition in test [4] was -0.6% (inactive). Moreover, the Potency entry in [7], in test [8] and in [9] was “inactive” each time. Further, the max response stood at 4.86% in test [13] (setting [18]) and 11.8% in test [13] (setting [19]). Besides, the outcome in test [15] was inactive.
With `COc1ccccc1-c1nc(NCCNC(C)=O)c2ccccc2n1`, the Potency was > 11.4 µM (inactive) in [1]; 15.8 µM (active) in test [3]; > 46 µM (inactive) in test [5]; > 46 µM (inactive) in test [6]; 6.31 µM (active) in test [10]. Also, the activity change, negative = inhibition in test [2] is -11.3% (inactive); in [13], 5.2% (inactive). In addition, in [4], the activity, negative = inhibition was 5.28% (inactive). For the same compound, the Potency result in test [7], in [8] and in test [14] was “inactive” each time. Besides, the activation in test [17] is -0.258% (inactive). Besides, the outcome in test [12] and in [15] was inactive. The max response in [13] (setting [18]) came out at 8.82%; in test [13] (setting [19]), 14.5%.
